Measured values taken from PubChem BioAssay AID1159580 (chemical genetic matrix, 2015).
Several values for one entry are separate records, joined by “and”; a condition that tells them apart may be missing. Equal values may be shown once. Hit rate of the full screen: of about 5,500 compounds, about 2,000 (36%) were called active. Roughly 18% stayed inconclusive and do not appear here. Rule as the data show it: active = normalized growth mostly below about 0.91 (no sharp cut-off); inconclusive = no clear call, values can overlap the other calls; inactive = mostly above about 0.92. The list shows a part of the results.

Assay: chemical genetic growth profiling, strain panel (AID 1159580);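 also: tested at 20 µM; growth read once vehicle control cultures reached saturation at 30 °C; 1 = growth at the plate median or of vehicle wells; lower values mean less growth of the strain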
Conditions: S. cerevisiae deletion strains, growth OD

Measured: normalized growth

Nc1ccc(S(=O)(=O)c2ccc(N)cc2)cc1
inactive: locus YAL013W, strain DEP1, stronger effect = lower value 1.01 | locus YAL021C, strain ccr4, stronger effect = lower value 0.99 | locus YAL026C, strain drs2, stronger effect = lower value 1 | locus YAL030W, strain snc1, stronger effect = lower value 0.976 | locus YBL061C, strain skt5, stronger effect = lower value 0.993 | locus YBR009C, strain hhf1, stronger effect = lower value 1 | locus YBR021W, strain FUR4, stronger effect = lower value 1.04 | locus YBR023C, strain chs3, stronger effect = lower value 0.979 | locus YBR171W, strain sec66, stronger effect = lower value 1 | locus YBR229C, strain ROT2, stronger effect = lower value 1.01 | locus YBR231C, strain swc5, stronger effect = lower value 0.975 | locus YBR279W, strain paf1, stronger effect = lower value 0.983 | locus YCL011C, strain gbp2, stronger effect = lower value 0.999 | locus YCL016C, strain dcc1, stronger effect = lower value 0.997 | locus YCL029C, strain bik1, stronger effect = lower value 1.03 | locus YCL069W, strain vba3, stronger effect = lower value 1.01 | locus YCR088W, strain abp1, stronger effect = lower value 1.01 | locus YDL005C, strain med2, stronger effect = lower value 0.98 | locus YDL035C, strain GPR1, stronger effect = lower value 1.03 | locus YDL040C, strain nat1, stronger effect = lower value 0.991 | locus YDL074C, strain BRE1, stronger effect = lower value 1.02 | locus YDL101C, strain DUN1, stronger effect = lower value 1.02 | locus YDL134C, strain PPH21, stronger effect = lower value 1.02 | locus YDL185W, strain tfp1, stronger effect = lower value 1.02 | locus YDL192W, strain arf1, stronger effect = lower value 1.01 | locus YDR001C, strain nth1, stronger effect = lower value 1 | locus YDR069C, strain doa4, stronger effect = lower value 0.987 | locus YDR101C, strain arx1, stronger effect = lower value 0.987 | locus YDR137W, strain rgp1, stronger effect = lower value 1.01 | locus YDR159W, strain sac3, stronger effect = lower value 0.979 | locus YDR162C, strain NBP2, stronger effect = lower value 1.04 | locus YDR195W, strain ref2 0.939 | locus YDR297W, strain sur2, stronger effect = lower value 0.996 | locus YDR318W, strain mcm21, stronger effect = lower value 1.01 | locus YDR334W, strain swr1, stronger effect = lower value 0.986 | locus YDR335W, strain msn5, stronger effect = lower value 1 | locus YDR388W, stronger effect = lower value 1 | locus YDR392W, strain spt3, stronger effect = lower value 0.992 | locus YDR502C, strain sam2, stronger effect = lower value 1 | locus YEL003W, strain gim4, stronger effect = lower value 1.01 | locus YEL037C, strain rad23, stronger effect = lower value 1.01 | locus YEL061C, strain CIN8 (second series), stronger effect = lower value 1 | locus YEL061C, strain CIN8, stronger effect = lower value 1.01 | locus YER015W, strain faa2, stronger effect = lower value 0.999 | locus YER016W, strain bim1, stronger effect = lower value 0.991 | locus YER110C, stronger effect = lower value 0.993 | locus YER111C, strain swi4, stronger effect = lower value 1.02 | locus YER155C, strain BEM2 (second series), stronger effect = lower value 0.954 | locus YER155C, strain BEM2, stronger effect = lower value 1.02 | locus YER167W, strain BCK2, stronger effect = lower value 1.02 | locus YFR010W, strain ubp6, stronger effect = lower value 0.988 | locus YGL078C, strain dbp3, stronger effect = lower value 0.993 | locus YGL086W, strain mad1, stronger effect = lower value 1 | locus YGL167C, strain pmr1, stronger effect = lower value 0.995 | locus YGL173C, strain kem1, stronger effect = lower value 0.979 | locus YGL227W, strain vid30, stronger effect = lower value 1.01 | locus YGL240W, strain doc1, stronger effect = lower value 0.988 | locus YGL248W, strain PDE1, stronger effect = lower value 1.02 | locus YGL253W, strain hxk2, stronger effect = lower value 0.99 | locus YGR135W, strain pre9, stronger effect = lower value 1.01 | locus YGR229C, strain SMI1, stronger effect = lower value 1.03 | locus YGR252W, strain gcn5, stronger effect = lower value 1.01 | locus YHR013C, strain ard1, stronger effect = lower value 0.973 | locus YHR027C, strain rpn1, stronger effect = lower value 0.991 | locus YHR030C, strain SLT2, stronger effect = lower value 1.02 and 1.01 | locus YHR079C, strain IRE1 (second series), stronger effect = lower value 1.01 | locus YHR079C, strain IRE1, stronger effect = lower value 1.03 | locus YHR094C, strain hxt1, stronger effect = lower value 1.01 | locus YHR129C, strain ARP1, stronger effect = lower value 1.01 | locus YHR142W, strain chs7, stronger effect = lower value 1.01 | locus YHR200W, strain rpn10, stronger effect = lower value 1 | locus YIL066C, strain RNR3, stronger effect = lower value 1.02 | locus YIL073C, strain SPO22, stronger effect = lower value 1.03 | locus YIL125W, strain kgd1, stronger effect = lower value 1.01 | locus YIR030C, strain dcg1, stronger effect = lower value 1.01 | locus YJL092W, strain hpr5, stronger effect = lower value 0.998 | locus YJL095W, strain BCK1 (second series), stronger effect = lower value 0.983 | locus YJL095W, strain BCK1, stronger effect = lower value 1.02 and 1.03 | locus YJL115W, strain asf1, stronger effect = lower value 1 | locus YJL129C, strain trk1, stronger effect = lower value 0.991 | locus YJL134W, strain LCB3, stronger effect = lower value 1.03 | locus YJL154C, strain vps35, stronger effect = lower value 0.987 | locus YJL164C, strain tpk1, stronger effect = lower value 0.987 | locus YJL166W, strain qcr8, stronger effect = lower value 1 | locus YJL168C, strain set2, stronger effect = lower value 0.996 | locus YJL187C, strain SWE1 (second series), stronger effect = lower value 1.01 | locus YJL187C, strain SWE1, stronger effect = lower value 1 | locus YJR043C, strain POL32, stronger effect = lower value 1.01 | locus YJR066W, strain TOR1, stronger effect = lower value 0.98 | locus YJR075W, strain HOC1, stronger effect = lower value 1.02 | locus YKL009W, strain mrt4, stronger effect = lower value 0.988 | locus YKL068W, stronger effect = lower value 1.01 | locus YKL085W, strain MDH1 (second series), stronger effect = lower value 1.01 | locus YKL085W, strain MDH1, stronger effect = lower value 1.01 | locus YKL160W, strain elf1, stronger effect = lower value 0.988 | locus YKR001C, strain vps1, stronger effect = lower value 0.994 | locus YKR026C, strain gcn3, stronger effect = lower value 0.99 | locus YKR091W, strain srl3, stronger effect = lower value 1 | locus YLL001W, strain dnm1, stronger effect = lower value 0.991 | locus YLL026W, stronger effect = lower value 0.987 | locus YLL041C, strain sdh2, stronger effect = lower value 1.01 | locus YLR027C, strain aat2, stronger effect = lower value 1 | locus YLR039C, strain RIC1, stronger effect = lower value 0.972 | locus YLR058C, strain SHM2, stronger effect = lower value 1.02 | locus YLR102C, strain apc9, stronger effect = lower value 1.01 | locus YLR113W, strain HOG1, stronger effect = lower value 1.05 | locus YLR221C, strain rsa3, stronger effect = lower value 0.984 | locus YLR258W, strain gsy2, stronger effect = lower value 0.999 | locus YLR262C, strain YPT6 (second series), stronger effect = lower value 0.966 | locus YLR262C, strain YPT6, stronger effect = lower value 1.02 | locus YLR268W, strain sec22, stronger effect = lower value 1.01 | locus YLR320W, strain mms22, stronger effect = lower value 0.995 | locus YLR330W, strain CHS5, stronger effect = lower value 1.02 | locus YLR342W, strain FKS1 (second series), stronger effect = lower value 1.03 | locus YLR342W, strain FKS1, stronger effect = lower value 0.996 | locus YLR357W, strain rsc2, stronger effect = lower value 0.969 | locus YLR370C, strain arc18, stronger effect = lower value 0.992 | locus YLR371W, strain rom2, stronger effect = lower value 1.01 | locus YLR384C, strain iki3, stronger effect = lower value 0.987 | locus YLR418C, strain cdc73, stronger effect = lower value 1 | locus YML016C, strain PPZ1, stronger effect = lower value 1.01 | locus YML032C, strain rad52, stronger effect = lower value 0.999 | locus YML120C, strain ndi1, stronger effect = lower value 0.999 | locus YML124C, strain tub3, stronger effect = lower value 1.02 | locus YMR058W, strain fet3, stronger effect = lower value 1 | locus YMR078C, strain ctf18, stronger effect = lower value 1.01 | locus YMR125W, strain sto1, stronger effect = lower value 1 | locus YMR129W, stronger effect = lower value 0.996 | locus YMR205C, strain PFK2, stronger effect = lower value 0.976 | locus YMR223W, strain ubp8, stronger effect = lower value 0.994 | locus YMR231W, strain pep5, stronger effect = lower value 0.986 | locus YMR263W, strain SAP30, stronger effect = lower value 1.01 | locus YMR307W, strain GAS1, stronger effect = lower value 1.08 | locus YNL067W, strain RPL9B, stronger effect = lower value 1.02 | locus YNL071W, strain lat1, stronger effect = lower value 0.997 | locus YNL153C, strain GIM3, stronger effect = lower value 1.01 | locus YNL183C, strain NPR1, stronger effect = lower value 0.98 | locus YNL209W, strain ssb2, stronger effect = lower value 1 | locus YNL233W, strain BNI4, stronger effect = lower value 1.02 | locus YNL248C, strain rpa49, stronger effect = lower value 0.951 | locus YNL250W, strain rad50, stronger effect = lower value 0.985 | locus YNL271C, strain bni1, stronger effect = lower value 0.995 | locus YNL298W, strain CLA4, stronger effect = lower value 1 | locus YNL307C, strain MCK1, stronger effect = lower value 1 | locus YNL322C, strain KRE1 (second series), stronger effect = lower value 1 | locus YNR049C, strain mso1, stronger effect = lower value 1 | locus YNR052C, strain pop2, stronger effect = lower value 1.01 | locus YOL012C, strain htz1 0.692 | locus YOL147C, strain pex11, stronger effect = lower value 1.01 | locus YOR001W, strain rrp6, stronger effect = lower value 0.998 | locus YOR061W, strain CKA2, stronger effect = lower value 1.02 | locus YOR069W, strain VPS5, stronger effect = lower value 1.01 | locus YOR070C, strain gyp1, stronger effect = lower value 0.992 | locus YOR080W, strain dia2, stronger effect = lower value 0.984 | locus YOR083W, strain WHI5, stronger effect = lower value 0.984 | locus YOR106W, strain vam3, stronger effect = lower value 1.01 | locus YOR136W, strain idh2, stronger effect = lower value 1 | locus YOR144C, strain elg1, stronger effect = lower value 1.01 | locus YOR184W, strain ser1, stronger effect = lower value 1.02 | locus YOR231W, strain MKK1, stronger effect = lower value 1.04 | locus YOR265W, strain rbl2, stronger effect = lower value 0.987 | locus YOR270C, strain vph1, stronger effect = lower value 1.05 | locus YOR290C, strain snf2, stronger effect = lower value 0.99 | locus YOR316C, strain cot1, stronger effect = lower value 1 | locus YPL051W, strain arl3, stronger effect = lower value 0.977 | locus YPL055C, strain LGE1, stronger effect = lower value 1.03 | locus YPL078C, strain atp4, stronger effect = lower value 0.998 | locus YPL106C, strain sse1, stronger effect = lower value 0.984 | locus YPL240C, strain hsp82, stronger effect = lower value 0.991 | locus YPL241C, strain CIN2, stronger effect = lower value 1.01 | locus YPL256C, strain CLN2, stronger effect = lower value 1.02 | locus YPR119W, strain clb2, stronger effect = lower value 1.01 | locus YPR141C, strain kar3, stronger effect = lower value 1.02 | locus YPR163C, strain tif3, stronger effect = lower value 1.01 | locus YPR167C, strain met16, stronger effect = lower value 1.01 | strain wtn01, stronger effect = lower value 0.983
